# According to PubChem BioAssay:
# For part of these data: Entries with a potency or affinity are not part of this list. Activity calls are given as the source filed them. Unless noted, no rule for the calls is given here.
# What was measured:
# [1] = biological target: Cell division control protein 42 homolog (Homo sapiens) (UniProt P60953); experiment: inhibition of fluorescent GTP binding to constitutively active Cdc42 – biochemical, multiplex bead flow cytometry, Bodipy-FL-GTP, dose response (AID 1333;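 active = fitted half-maximal concentration within the tested dose range, moderate curve steepness, a statistically real signal drop, and little compound fluorescence or tag-binding interference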)
# [2] = biological target: Cell division control protein 42 homolog (Homo sapiens) (UniProt P60953); experiment: inhibition of fluorescent GTP binding to wildtype Cdc42 – biochemical, multiplex bead flow cytometry, Bodipy-FL-GTP, dose response (AID 1334;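 active = fitted half-maximal concentration within the tested range, moderate curve steepness, significant signal drop, and little compound fluorescence or bead-linkage interference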); conditions: bead-based flow cytometry, Bodipy-FL-GTP binding to GST-Cdc42; at 100 µM (top of the series) unless noted
# [3] = biological target: GTPase HRas (Homo sapiens) (UniProt P01112); experiment: Ras wt fluorescent GTP loading blockade – biochemical, wildtype, multiplex bead flow cytometry, dose response (AID 1335;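 active = fitted half-maximal concentration within 10 nM to 100 µM, steepness 0.5 to 2, significant signal drop, low assay interference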); conditions: bead-based flow cytometry, Bodipy-GTP binding to GST-Ras; at 100 µM (top of the series) unless noted
# [4] = system: Ras-related protein Rab-7a (dog), GTP binding; experiment: blockers of fluorescent GTP binding to Rab7 – biochemical, wildtype, multiplex bead flow cytometry, dose response (AID 1336)
# [5] = biological target: Ras-related C3 botulinum toxin substrate 1 (Homo sapiens) (UniProt P63000); experiment: inhibition of wildtype Rac1 nucleotide loading – biochemical, multiplex bead flow cytometry, dose response (AID 1340;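 active = dose curve with midpoint inside tested range, moderate steepness, plateau gap beyond fit error, low compound glow and bead-link interference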); conditions: GST-Rac1 beads, Bodipy-FL-GTP binding; at 100 µM (top of the series) unless noted
# [6] = biological target: GTPase HRas (Homo sapiens) (UniProt P01112); experiment: blockade of GTP loading onto mutant Ras – biochemical, activated mutant, multiplex bead flow cytometry, dose response (AID 1341;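 active = dose-response curve with midpoint inside the tested range, moderate steepness, significant amplitude and little compound fluorescence or bead-attachment interference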;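 also: GST-tagged constitutively activated Ras mutant immobilized on beads and multiplexed with other GTPases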)
# Cell division control protein 42 homolog (Homo sapiens), sequence (P60953 whole entry, looked up): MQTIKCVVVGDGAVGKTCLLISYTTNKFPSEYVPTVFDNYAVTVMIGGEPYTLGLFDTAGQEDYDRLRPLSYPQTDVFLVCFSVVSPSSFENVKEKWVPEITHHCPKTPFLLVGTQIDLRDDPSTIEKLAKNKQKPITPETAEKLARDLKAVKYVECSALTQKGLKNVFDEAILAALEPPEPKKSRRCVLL
# GTPase HRas (Homo sapiens), sequence (P01112 whole entry, looked up): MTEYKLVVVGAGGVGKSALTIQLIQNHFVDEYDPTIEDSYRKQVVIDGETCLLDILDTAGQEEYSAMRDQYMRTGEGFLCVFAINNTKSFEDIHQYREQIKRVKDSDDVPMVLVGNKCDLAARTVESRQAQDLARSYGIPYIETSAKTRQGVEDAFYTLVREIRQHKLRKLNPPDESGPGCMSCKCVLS
Compound,outcome [1],"fluorescence, percent of control (lower = inhibition) [2]","GTP binding, percent of control [3]",outcome [4],"GTP binding signal, raw median fluorescence (lower = inhibition) (MCF (arbitrary fluorescence units)) [5]",outcome [6]
Cc1ccc(OCCn2cc(C(=O)O)c3ccccc32)cc1C,inactive,60.4%,85.4%,inactive,32.5,inactive
CCn1cc(C(=O)O)c(=O)c2cc(F)c(N/N=C/c3ccccc3)cc21,inactive,45.9%,58.9%,inactive,144,inactive
Cc1c2cc(O)c(=O)cc-2oc2cc(O)c(O)cc12,inactive,5290%,5530%,inactive,5510,inactive
COC(=O)c1ccc(/C=N/Nc2nc(-c3ccc(Cl)cc3Cl)cs2)cc1,inactive,39.1%,81.6%,inactive,242,inactive
Cc1nc2ccccn2c1-c1csc(Nc2cccc(O)c2)n1,inactive,35.4%,80.4%,inactive,216,inactive
CCOc1ccc(-n2c(-c3ccco3)n[nH]c2=S)cc1,inactive,56.1%,112%,inactive,107,inactive
Cc1cc(-c2n[nH]c(=S)n2/N=C/c2cccc([N+](=O)[O-])c2)n[nH]1,inactive,35%,51%,inactive,102,inactive
O=C(Cn1c(-c2cscn2)nc2ccccc21)Nc1cc(F)ccc1F,inactive,33.9%,75.9%,inactive,210,inactive
O=C1c2ccccc2-n2c1nc1ccccc1c2=O,inactive,35.1%,78.8%,inactive,204,inactive
O=C(O)C1CSC(CCc2ccccc2)N1 (stereo not given),inactive,98.5%,125%,inactive,87.7,inactive
COc1cc(Cl)c(C)cc1NCc1sc(C(=O)O)cc1C,inactive,58.6%,82%,inactive,29.9,inactive
Cc1nc(Nc2ccc(C(=O)O)cc2)nc(Nc2ccc(C(=O)O)cc2)c1[N+](=O)[O-],inactive,28.7%,64.9%,inactive,111,inactive
COc1cc(/C=N/NC(=O)CSc2n[nH]c(=O)[nH]c2=O)cc(OC)c1O,inactive,36%,78.9%,inactive,178,inactive
COc1ccc(CCn2c(C(C)C)nc3c(c(=O)c4ccccc4n3C)c2=O)cc1,inactive,34.5%,82.6%,inactive,241,inactive
Cc1ccc(C)c(OCCSc2nc3ccccc3n2CC(=O)O)c1,inactive,59.6%,88.1%,inactive,29.2,inactive
C/C=C/c1ccccc1OCc1ccc(C(=O)O)o1,inactive,180%,326%,inactive,420,inactive
COc1cccc(OCc2ccccc2Br)c1C(=O)O,inactive,51.9%,206%,inactive,46.4,inactive
O=C(N/N=C/c1ccc(-c2ccccc2[N+](=O)[O-])o1)c1cncc(Br)c1,inactive,44.2%,55.2%,inactive,150,inactive
O=C(O)c1cccc(-n2cccc2/C=C2/NC(=O)N(c3ccc(Cl)cc3)C2=O)c1,inactive,22.7%,64.3%,inactive,213,inactive
O=C(NC1CC2CCCC(C1)N2C(=O)Nc1ccc(Cl)c(C(F)(F)F)c1)C1CC1 (stereo not given),inactive,94.3%,162%,inactive,185,inactive
OC(c1ccc(OCc2ccccc2)cc1)c1nnc(-c2ccccc2)o1 (stereo not given),inactive,92.3%,177%,inactive,173,inactive
O=C(O)/C=C\C(=O)Nc1cccc(C(=O)Nc2cccc(O)c2)c1,inactive,38.6%,84.2%,inactive,162,inactive
Cc1nc(N/N=C/c2ccc(O)cc2)c2cnn(-c3ccccc3)c2n1,inactive,30.2%,73.5%,inactive,191,inactive
COc1ccc(OCc2ccccc2Br)c(C(=O)O)c1,inactive,53%,217%,inactive,49.3,inactive
CCC(Oc1ccc2ccccc2c1)C(=O)O (stereo not given),inactive,123%,156%,inactive,190,inactive
Cc1cc(NS(=O)(=O)c2ccc(Nc3nc(-c4sc(N)nc4C)cs3)cc2)no1,inactive,23.8%,58.3%,inactive,122,inactive
COc1ccc(/C=C2/N=C(SCC(=O)Nc3cc(C)on3)N(c3ccccc3)C2=O)cc1,inactive,41.3%,54.1%,inactive,177,inactive
CC(=O)OC(C(=O)NC1CCCCC1)c1ccc(Cl)cc1 (stereo not given),inactive,34.5%,82.1%,inactive,240,inactive
O=C(O)CC/C(=C\c1ccc(N2CCOCC2)c([N+](=O)[O-])c1)c1nc2ccccc2s1,inactive,28.1%,71.9%,inactive,212,inactive
O=C(O)c1ccc(CNCc2ccc(F)cc2)cc1,inactive,43.1%,87.8%,inactive,260,inactive
